The list is not random: actives were taken first. Their share in the collection is about 12%.
ROMK mod: ROMK potassium channel modulators, primary screen, cell-based, thallium flux, MLSMR library; ATP-sensitive inward rectifier potassium channel 1 (Homo sapiens), P48048; Tet-inducible ROMK, thallium flux fluorescence; actives lie on both sides; B-score at 10 µM; 2% of 130,000 active; AID 1918, 2009;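 active means signal ratio slope over the read window, or its plate-corrected B-score, at least 3 SD from the plate mean, either direction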;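 further: B-score of the F/F0 ratio slope over 7 to 12 s after thallium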
Target sequence (P48048 whole entry, looked up): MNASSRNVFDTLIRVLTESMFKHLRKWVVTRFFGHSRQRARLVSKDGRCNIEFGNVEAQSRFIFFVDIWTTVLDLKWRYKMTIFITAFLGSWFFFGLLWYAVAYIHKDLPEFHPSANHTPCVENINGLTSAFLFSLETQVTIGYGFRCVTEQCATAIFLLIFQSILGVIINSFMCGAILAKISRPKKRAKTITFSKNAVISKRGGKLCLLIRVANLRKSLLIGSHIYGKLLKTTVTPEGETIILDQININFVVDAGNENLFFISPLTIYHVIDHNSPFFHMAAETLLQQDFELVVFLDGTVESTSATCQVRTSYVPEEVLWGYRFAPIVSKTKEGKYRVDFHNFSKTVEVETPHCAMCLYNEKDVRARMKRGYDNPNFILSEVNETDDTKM
m-calpain inh: inhibitors of pig calpain II, primary screen, biochemical, fluorogenic peptide substrate, 1536-well | 0.37% of 220,000 active | inhibition, % at 16 µM | purified calpain II, 30 min;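 active means inhibition above about 50%, limit read from the data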
WT yeast gro inh: growth inhibition of WT strain, primary screen, mitochondrial fusion inhibitor project, WT and mutant strains, chemical genetic; mitochondrial fusion phenotypic screen; inhibition, % at 10 µM; 2.1% of 190,000 active; AID 1362, 2008; in the data active means inhibition above about 58%; tested in S. cerevisiae
KCC2 mod: KCC2 cotransporter modulators, thallium flux, primary screen, cell-based, HEK293 KCC2, FluoZin-2 fluorescence, MLSMR. Solute carrier family 12 member 5 (Homo sapiens), Q9H2X9. KCC2 cells, thallium flux FluoZin-2 fluorescence. B-score of Tl+ flux slope (higher = more flux/activation; lower = inhibition) at 10 µM. 2.2% of 190,000 active;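 active means thallium flux slope and its plate-corrected score both differing from the plate sample mean at a set confidence after two filtering rounds, in either direction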;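 further: slope of fluorescence scaled to starting intensity during 10 to 20 s after thallium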
L major viab: Leishmania major promastigote growth inhibition, primary screen. Leishmania major promastigotes, resazurin fluorescence viability. inhibition, % at 10 µM. 9% of 200,000 active; in the data active means inhibition above about 50%;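 further: promastigotes grown with compound for 44 hours at 28 °C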
Of the large screens only hits and unclear results are named; the others gave an inactive call.

CCN=C1SC(CC(=O)Nc2ccccc2)C(=O)N1CC (stereo not given)	none (no result: ROMK mod)
CC(=O)OCC(OC(C)=O)C(OC(C)=O)C(OC(C)=O)C(=O)Nc1cccc(C)c1 (stereo not given)	none (no result: ROMK mod, WT yeast gro inh, L major viab)
Cc1ccc(S(=O)(=O)NC(CC(=O)N2CCc3ccccc32)c2ccco2)cc1 (stereo not given)	none (no result: ROMK mod)
CCC(Sc1nc2ccccc2o1)C(=O)O (stereo not given)	none
CCOC(=O)c1c(C)n(C)c2cc(Br)c(C(=O)OC)cc12	none
CCC(CC)C(=O)NCc1ccc(Cl)cc1	none (no result: ROMK mod)
CSc1ccc(C(=S)N2CCN(C)CC2)cc1	L major viab 94 (no result: KCC2 mod)
C[C@H](NC(=O)OCc1ccccc1)C(=O)NNC(=O)[C@H](Cc1ccccc1)NC(=O)OC(C)(C)C	none (no result: ROMK mod, WT yeast gro inh, L major viab)
COc1cccc(CN(C)CC(=O)NC(=O)NCc2ccco2)c1	none
O=C(NCc1ccc2c(c1)OCO2)c1ccco1	none
O=C(Oc1cccc(N2C(=O)CCC2=O)c1)C1CC(=O)N(c2ccc(Br)cc2)C1 (stereo not given)	none
c1ccc(-c2nnc(CSc3nnc(-c4ccncc4)n3Cc3ccco3)o2)cc1	WT yeast gro inh 81.7 (no result: ROMK mod)
COc1cc(CC(=O)Nc2ccc(S(=O)(=O)NC3=NCCCCC3)cc2)cc(OC)c1OC	none
O=C(c1nc2ccc(Cl)cn2c1CNCC[C@@H]1C[C@@H]2C=C[C@H]1C2)N1CCCCCCC1	L major viab 70.1 (no result: ROMK mod)
Cc1ccc(C)c(NC(=S)N(CCc2nc3cc(C)c(C)cc3[nH]2)Cc2cccnc2)c1	none (no result: ROMK mod, KCC2 mod)
Cc1c(Cl)cccc1NC(=S)/C(=C(\[O-])c1ccc(Cl)s1)[n+]1ccccc1	L major viab 64
COc1ccc(CC2(CO)CCN(Cc3cnn(-c4ccccc4)c3)CC2)cc1	L major viab 86.8
CCOC(=O)C1=C(C)C(c2ccc(OC)cc2)NC(=S)N1 (stereo not given)	none
Cc1cc2nn(-c3cccc4ccccc34)nc2cc1N	none
O=C(c1cccnc1)N1CCN(C/C=C/c2ccccc2)CC1	none
CCC(C)NCCOCCOc1ccc(F)cc1 (stereo not given)	L major viab 95 (no result: ROMK mod)
CCCOP(=O)(OCCC)C(Nc1cccc(C(F)(F)F)c1)c1ccc(C)cc1 (stereo not given)	WT yeast gro inh 75 (no result: ROMK mod)
COc1cc2c(C(=O)N3CCN(C)CC3)c(C)n(-c3ccccc3)c2cc1Br	none (no result: ROMK mod)
Cc1ccc(OCCCCNC(C)(C)C)c([N+](=O)[O-])c1	none (no result: ROMK mod)
O=C(C1=C[C@@H](c2ccc3c(c2)OCO3)C[C@@H](OCc2ccc(CO)cc2)O1)N1CCOCC1	none (no result: ROMK mod)
CC(=O)c1cccc(NC(=O)c2ccc(N(Cc3ccc(C)cc3)S(C)(=O)=O)cc2)c1	L major viab 53 (no result: KCC2 mod)
O=C(C1=C[C@H](c2ccc3c(c2)OCO3)C[C@H](OCc2ccc(CO)cc2)O1)N1CCCCCCC1	L major viab 61 (no result: ROMK mod)
CCOC(=O)C(=Cc1ccc(-n2ccnc2)cc1)C(=O)OCC	L major viab 79
O=C(C1=C[C@@H](c2ccc(C(F)(F)F)cc2)C[C@@H](OCc2ccc(CO)cc2)O1)N1CCN(Cc2ccc3c(c2)OCO3)CC1	L major viab 56 (no result: ROMK mod)
COc1cc(CNCCO)ccc1OCC(=O)Nc1ccc(Br)cc1	L major viab 100 (no result: ROMK mod)
CCCn1c(SCC(=O)N2c3ccccc3Sc3ccccc32)nc2c1c(=O)n(C)c(=O)n2C	L major viab 62 (no result: KCC2 mod)
CC(=O)NC(CC(=O)NC12CC3CC(CC(C3)C1)C2)c1ccccc1 (stereo not given)	L major viab 63 (no result: ROMK mod)
N#CC1=C(N)Oc2cc(N)ccc2C1C1CCCCC1 (stereo not given)	none
Cn1c(=O)[nH]c(=O)c2c1ncn2CCN1CCOCC1	none (no result: ROMK mod)
CCOC(=O)/C(C#N)=C/C1=C(N2CCCC2)CC(C)(CC)OC1 (stereo not given)	none (no result: KCC2 mod)
CCC(CC)NC(=O)COC(=O)c1cc(SC)ccc1Cl	none
CN1CCN(C(=S)c2ccc([N+](=O)[O-])cc2)CC1	L major viab 66 (no result: ROMK mod)
COC(=O)c1c(NC(NC(C)=O)C(Cl)(Cl)Cl)sc2c1CCCC2 (stereo not given)	m-calpain inh 55 (no result: ROMK mod)
O=S(=O)(c1ccc(NC(=S)NCCc2ccccc2)cc1)N1CCOCC1	L major viab 68.8
O=C1c2ccccc2NC(c2c(Cl)cccc2Cl)N1Cc1ccccc1 (stereo not given)	L major viab 55.8 (no result: ROMK mod)
Oc1ccc(Cn2ccnc2)c2cccnc12	L major viab 99
CCOC(=O)/C(=C/c1ccc(N2CCC(c3ccccc3)=N2)cc1)C(C)=O	ROMK mod -3.4, WT yeast gro inh 78
CCN1CCN(CCCCSc2ccccc2)CC1	L major viab 78 (no result: ROMK mod)
Cc1ccc(C2(c3noc(CN(C)Cc4cnn(C)c4)n3)CCCC2)cc1	none
Cc1cccc(NC(=O)C2=C(O)c3ccccc3N(C)S2(=O)=O)c1	none (no result: ROMK mod)
Cc1cc(C)cc(-n2c(C)cc(C(=O)CSc3nnnn3C)c2C)c1	L major viab 91.4
CCCCC(=O)Nc1cccc(C(=O)N/N=C/c2ccc(OC)cc2OC)c1	L major viab 100
Cc1[nH]n(-c2ccccc2)c(=O)c1/C=N/c1ccccn1	KCC2 mod 18 (no result: ROMK mod)
O=C(Nc1ccccc1N1CCOCC1)c1cccs1	none (no result: ROMK mod, KCC2 mod)
Cc1ccc(C(=O)O/N=C/c2c(N3CCOCC3)n(C)c3ccccc23)cc1	L major viab 98 (no result: ROMK mod)
C=CCSC1=C(C#N)C(c2ccccc2Cl)C(C(=O)c2cccs2)C(O)(C(F)(F)F)N1 (stereo not given)	L major viab 88.2
Cc1cc(=O)oc2cc(OCC(=O)OCC(=O)NC3CC3)ccc12	none
COC(=O)c1n[nH]n(-c2cc(Cl)cc(Cl)c2)c1=O	none (no result: ROMK mod, WT yeast gro inh, L major viab)
Cc1sc(NC(=O)c2ccco2)c(C(c2cccnc2)N2CCC(C)CC2)c1C (stereo not given)	L major viab 91 (no result: ROMK mod, KCC2 mod)
COc1ccc(OC(C)C(=O)Nc2ccc([N+](=O)[O-])cc2)cc1 (stereo not given)	none
COc1ccc(-c2n[nH]c(=S)n2/N=C/c2cccn2C)cc1	none (no result: ROMK mod, WT yeast gro inh, L major viab)
CCC1CCCCN1Cc1ccc(OC)c(C)c1C (stereo not given)	none (no result: KCC2 mod)
Cc1ccc(NCc2n[nH]c(=S)n2Cc2ccccc2)cc1Cl	WT yeast gro inh 67.4 (no result: ROMK mod)
O=C(CCc1ccc(S(=O)(=O)NCCc2ccccc2)cc1)N1CCN(Cc2ccc3c(c2)OCO3)CC1	L major viab 78
CC1=C(C(N)=O)C(c2cccnc2)n2nc(-c3cccc(C)c3)nc2N1 (stereo not given)	L major viab 85

From PubChem
